In PubChem BioAssay:
Active and inactive are the calls of the source.

Key:
[1] = binders of probe aFSTL3 on microarray, primary screen, stem cell growth factor project, biochemical, small-molecule microarray, fluorescence 635/667 (AID 1064); conditions: higher = more signal;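 note: measures binding of the biotinylated anti-FSTL3 antibody to printed compounds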
[2] = binders from COS7 lysate, DM2A8 probe, primary screen, torsin A project, cell lysate, small-molecule microarray, fluorescence 635/667 (AID 1065); conditions: higher = more signal, COS7 lysate expressing mutant human TOR1A
[3] = binders of probe aFGF2 on microarray, primary screen, stem cell growth factor project, biochemical, small-molecule microarray, fluorescence 635/667 (AID 1067); conditions: higher = more signal;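 note: measures binding of biotinylated aFGF2 protein to printed compounds on slides; z-score merges feature fluorescence and signal-to-noise across triplicate slides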
[4] = binders of probe aFGF10 on microarray, primary screen, stem cell growth factor project, biochemical, small-molecule microarray, fluorescence 635/667 (AID 1071); conditions: higher = more signal;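 note: score merges 667 nm spot intensity and signal to noise from triplicate slides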
[5] = target: Neurogenic locus notch homolog protein 2 (Homo sapiens) (UniProt Q04721); test: Notch2 binders on small-molecule microarrays, primary screen, biochemical, small-molecule microarray, 635 nm fluorescence, stem cell growth factors (AID 1073); conditions: Notch2 binding, higher = more signal
[6] = target: Pro-neuregulin-1, membrane-bound isoform (Homo sapiens) (UniProt Q02297); test: NRG1 binders on small-molecule microarrays, primary screen, psychiatric disease protein project, biochemical, small-molecule microarray, fluorescence 635/667 (AID 1075); conditions: NRG1 binding, 635 nm fluorescence, higher = more signal;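 note: score combines 667 nm spot fluorescence with signal to noise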
[7] = tested on: Neuregulin-1 EGF-like domain; test: binders of neuregulin-1 EGF-like domain, primary screen, biochemical, small-molecule microarray, 635 nm fluorescence (AID 1081); conditions: small-molecule microarray binding, higher = more signal;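 note: binding of the protein to compounds printed on small-molecule microarray slides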
[8] = FRG1 promoter luciferase signal modulators, primary screen, FRG1 inhibition for FSHD, cell-based, C2C12 myotubes, firefly/Renilla luciferase, luminescence (AID 1084); conditions: higher = more signal, called active from +8 up or from −8 down
[9] = binders of probe aFST on microarray, primary screen, stem cell growth factor project, biochemical, small-molecule microarray, fluorescence 635/667 (AID 1086); conditions: higher = more signal;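 note: score merges 667 nm fluorescence with signal-to-noise of each printed compound spot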
[10] = binders of probe aHhip on microarray, primary screen, stem cell growth factor project, biochemical, small-molecule microarray, fluorescence 635/667 (AID 1087); conditions: higher = more signal;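 note: score merges spot fluorescence at 667nm with spot signal to noise ratio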
[11] = tested on: PRMT1 (protein arginine N-methyltransferase 1); test: PRMT1 binders on small-molecule microarrays, primary screen, biochemical, small-molecule microarray, 635 nm fluorescence (AID 1088); conditions: small-molecule microarray binding, higher = more signal;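 note: binding of Prmt1 protein to compounds spotted on small-molecule microarray slides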
[12] = yeast growth modulation, basal conditions, primary screen, YJM789 clinical isolate, OD600, 24 h (AID 1089);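 note: growth of clinical yeast isolate S. cerevisiae YJM 789 seeded 1000 cells per well; test concentration not given here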; conditions: S. cerevisiae YJM789 growth, higher = more signal, called active from +8 up or from −8 down
[13] = fission yeast growth modulation, primary screen, strain 972, OD600, 24 h, no modulator (AID 1090);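 note: basal condition with compound alone and no growth modifier present; test concentration not given here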; conditions: S. pombe 972 growth, higher = more signal, called active from +8 up or from −8 down
[14] = S. cerevisiae growth modulation with rapamycin, primary screen, strain BY4716, OD600, 96 h (AID 1091); conditions: higher = more signal, called active from +8 up or from −8 down; note: test concentration not given here
[15] = target: Torsin-1A-interacting protein 2 (Homo sapiens) (UniProt Q8NFQ8); test: LULL1 binders on small-molecule microarray, primary screen, cell lysate, human LULL1 lysate, 635/667 nm fluorescence (AID 1092); conditions: hLULL1 lysate binding, 635 nm fluorescence, higher = more signal;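 note: probe is lysate of COS7 cells overexpressing human LULL1; score merges per-feature 667 nm fluorescence with signal-to-noise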
[16] = E. coli growth modulation, two-sided OD650, primary screen, E. coli filamentation project, strain DRC41, 24 h (AID 1093); conditions: OD650, 24 h, higher = more signal, called active from +8 up or from −8 down;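 note: MC1000 strain lacking acrAB efflux and sulA so SOS filamentation is blocked; test concentration not given here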
[17] = small-molecule microarray binders of probe aLefty2, primary screen, biochemical, biotinylated probe, 635/667 nm fluorescence (AID 1094); conditions: higher = more signal;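 note: score merges spot fluorescence near 667 nm with spot signal-to-noise ratio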
[18] = tested on: Noggin (protein binding on small-molecule microarray); test: Noggin binders on small-molecule microarray, primary screen, biochemical, 635/667 nm fluorescence (AID 1095); conditions: 635 nm fluorescence, higher = more signal;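 note: score merges 667 nm feature fluorescence with signal to noise over triplicate slides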
[19] = target: Neurogenic locus notch homolog protein 3 (Homo sapiens) (UniProt Q9UM47); test: NOTCH3 binders on small-molecule microarray, primary screen, biochemical, 635/667 nm fluorescence (AID 1096); conditions: NOTCH3 binding, 635 nm fluorescence, higher = more signal
[20] = small-molecule microarray binders of probe aEGFR, primary screen, biochemical, biotinylated probe, 635/667 nm fluorescence (AID 1097); conditions: higher = more signal;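 note: probe is a biotinylated anti-EGFR antibody binding compounds printed on slides; score combines fluorescence near 667 nm and signal to noise of each spot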

Chain of Neurogenic locus notch homolog protein 2 (Homo sapiens) (Q04721 whole entry, looked up, canonical isoform): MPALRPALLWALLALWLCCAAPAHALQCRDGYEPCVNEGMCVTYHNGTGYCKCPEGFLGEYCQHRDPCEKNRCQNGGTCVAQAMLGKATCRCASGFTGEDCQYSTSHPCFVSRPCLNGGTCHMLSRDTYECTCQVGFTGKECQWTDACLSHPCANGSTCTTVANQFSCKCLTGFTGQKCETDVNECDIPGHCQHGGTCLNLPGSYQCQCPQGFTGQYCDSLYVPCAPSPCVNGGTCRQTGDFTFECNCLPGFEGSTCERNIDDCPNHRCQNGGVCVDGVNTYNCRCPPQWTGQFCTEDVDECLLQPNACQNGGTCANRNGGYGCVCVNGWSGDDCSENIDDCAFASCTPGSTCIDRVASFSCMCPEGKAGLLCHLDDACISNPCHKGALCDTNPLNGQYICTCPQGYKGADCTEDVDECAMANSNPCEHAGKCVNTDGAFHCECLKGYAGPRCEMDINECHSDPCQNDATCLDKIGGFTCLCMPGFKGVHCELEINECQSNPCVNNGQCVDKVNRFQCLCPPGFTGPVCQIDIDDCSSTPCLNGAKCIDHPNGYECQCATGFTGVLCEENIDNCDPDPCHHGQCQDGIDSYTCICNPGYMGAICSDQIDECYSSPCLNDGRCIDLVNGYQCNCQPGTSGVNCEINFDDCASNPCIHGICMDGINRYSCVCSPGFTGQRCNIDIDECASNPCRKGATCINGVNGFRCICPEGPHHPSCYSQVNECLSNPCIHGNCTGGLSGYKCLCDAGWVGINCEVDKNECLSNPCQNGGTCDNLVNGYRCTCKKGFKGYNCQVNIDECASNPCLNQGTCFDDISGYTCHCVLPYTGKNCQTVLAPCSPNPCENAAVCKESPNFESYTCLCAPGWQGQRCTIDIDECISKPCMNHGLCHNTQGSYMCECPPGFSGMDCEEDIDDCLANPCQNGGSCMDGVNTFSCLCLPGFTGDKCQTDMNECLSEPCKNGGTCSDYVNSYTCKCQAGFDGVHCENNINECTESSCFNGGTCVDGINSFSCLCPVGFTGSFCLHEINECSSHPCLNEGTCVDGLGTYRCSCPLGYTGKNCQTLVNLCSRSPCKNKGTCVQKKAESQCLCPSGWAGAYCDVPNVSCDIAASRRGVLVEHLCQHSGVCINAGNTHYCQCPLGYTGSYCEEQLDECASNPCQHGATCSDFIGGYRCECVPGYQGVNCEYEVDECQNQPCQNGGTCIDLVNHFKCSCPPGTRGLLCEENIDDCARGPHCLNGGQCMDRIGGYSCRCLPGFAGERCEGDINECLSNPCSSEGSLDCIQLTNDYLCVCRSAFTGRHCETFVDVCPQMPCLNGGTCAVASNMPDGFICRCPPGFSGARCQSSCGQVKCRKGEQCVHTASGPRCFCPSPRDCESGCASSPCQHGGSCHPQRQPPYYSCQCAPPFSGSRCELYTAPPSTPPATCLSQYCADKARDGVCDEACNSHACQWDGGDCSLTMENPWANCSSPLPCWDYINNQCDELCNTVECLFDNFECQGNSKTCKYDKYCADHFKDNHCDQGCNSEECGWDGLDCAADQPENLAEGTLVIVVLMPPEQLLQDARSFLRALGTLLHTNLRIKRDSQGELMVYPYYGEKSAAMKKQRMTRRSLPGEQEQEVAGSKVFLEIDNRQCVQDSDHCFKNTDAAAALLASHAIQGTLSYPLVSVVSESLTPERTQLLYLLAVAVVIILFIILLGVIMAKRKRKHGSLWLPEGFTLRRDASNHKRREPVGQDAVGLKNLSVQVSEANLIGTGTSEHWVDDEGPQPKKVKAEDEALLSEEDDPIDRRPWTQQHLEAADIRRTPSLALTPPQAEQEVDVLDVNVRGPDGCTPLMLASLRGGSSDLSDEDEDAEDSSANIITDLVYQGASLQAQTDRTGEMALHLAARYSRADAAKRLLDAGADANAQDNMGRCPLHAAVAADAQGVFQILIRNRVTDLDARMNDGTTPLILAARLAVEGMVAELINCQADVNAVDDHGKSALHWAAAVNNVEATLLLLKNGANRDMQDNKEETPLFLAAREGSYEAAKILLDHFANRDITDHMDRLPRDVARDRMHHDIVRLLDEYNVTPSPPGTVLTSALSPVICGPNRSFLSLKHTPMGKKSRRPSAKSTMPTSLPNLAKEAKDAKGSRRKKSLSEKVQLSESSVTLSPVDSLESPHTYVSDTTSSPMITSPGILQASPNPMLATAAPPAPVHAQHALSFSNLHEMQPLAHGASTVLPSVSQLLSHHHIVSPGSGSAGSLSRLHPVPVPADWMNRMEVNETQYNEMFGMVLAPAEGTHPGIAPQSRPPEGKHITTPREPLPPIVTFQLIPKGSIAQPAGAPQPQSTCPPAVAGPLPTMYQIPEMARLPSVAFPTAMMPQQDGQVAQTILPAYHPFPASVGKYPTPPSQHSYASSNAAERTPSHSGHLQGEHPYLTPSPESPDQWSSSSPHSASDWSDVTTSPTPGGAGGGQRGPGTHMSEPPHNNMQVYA
Chain of Pro-neuregulin-1, membrane-bound isoform (Homo sapiens) (Q02297 whole entry, looked up, the tested form may be a part, canonical isoform): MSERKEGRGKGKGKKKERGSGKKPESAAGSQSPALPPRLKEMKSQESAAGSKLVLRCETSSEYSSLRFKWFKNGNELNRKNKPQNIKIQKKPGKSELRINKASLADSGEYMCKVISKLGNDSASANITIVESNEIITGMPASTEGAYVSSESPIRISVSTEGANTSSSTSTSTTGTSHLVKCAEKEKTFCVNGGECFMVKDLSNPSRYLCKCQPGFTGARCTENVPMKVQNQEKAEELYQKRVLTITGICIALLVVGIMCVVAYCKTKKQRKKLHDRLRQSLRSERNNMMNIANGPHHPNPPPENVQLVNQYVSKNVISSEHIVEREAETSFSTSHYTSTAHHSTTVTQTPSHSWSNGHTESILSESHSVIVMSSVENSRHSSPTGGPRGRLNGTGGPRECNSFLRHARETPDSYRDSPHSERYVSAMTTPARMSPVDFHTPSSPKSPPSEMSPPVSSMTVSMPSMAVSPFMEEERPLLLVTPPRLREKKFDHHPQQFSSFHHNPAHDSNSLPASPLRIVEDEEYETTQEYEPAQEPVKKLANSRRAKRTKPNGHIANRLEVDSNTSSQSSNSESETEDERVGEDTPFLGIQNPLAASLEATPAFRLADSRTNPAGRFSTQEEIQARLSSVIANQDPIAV
Chain of Torsin-1A-interacting protein 2 (Homo sapiens) (Q8NFQ8 whole entry, looked up): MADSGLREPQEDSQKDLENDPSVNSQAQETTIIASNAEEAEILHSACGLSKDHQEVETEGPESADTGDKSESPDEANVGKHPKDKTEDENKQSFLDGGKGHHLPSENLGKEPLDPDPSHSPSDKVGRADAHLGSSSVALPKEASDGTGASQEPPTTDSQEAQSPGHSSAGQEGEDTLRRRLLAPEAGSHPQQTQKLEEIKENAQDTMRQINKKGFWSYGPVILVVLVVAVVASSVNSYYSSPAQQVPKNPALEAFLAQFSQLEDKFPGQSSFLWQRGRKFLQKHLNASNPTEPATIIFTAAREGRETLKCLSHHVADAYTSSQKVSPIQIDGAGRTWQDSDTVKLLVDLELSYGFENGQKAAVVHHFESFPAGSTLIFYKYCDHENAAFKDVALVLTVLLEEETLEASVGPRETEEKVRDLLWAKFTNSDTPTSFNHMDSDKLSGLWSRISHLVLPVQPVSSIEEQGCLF

Structure (SMILES)	composite z-score [1]	composite z-score [2]	composite z-score [3]	composite z-score [4]	composite z-score [5]	composite z-score [6]	composite z-score [7]	z-score [8]	composite z-score [9]	composite z-score [10]	composite z-score [11]	z-score [12]	z-score [13]	z-score [14]	composite z-score [15]	z-score [16]	composite z-score [17]	composite z-score [18]	composite z-score [19]	composite z-score [20]
CCOC(=O)NN=C1C[C@@H](O)[C@@H](O)[C@@H]2[C@@H]3C(=O)N(C[C@@H]4CCCO4)C(=O)[C@@H]3CC[C@@H]12	-0.216	0.0306	-0.0786	0.454	0.453	0.121	0.69	0.52 (inactive)	0.0701	-0.0994	0.0939	0.822 (inactive)	-0.408 (inactive)	0.256 (inactive)	0.375	0.757 (inactive)	-0.0458	0.642	0.697	-0.0681
CC(C)(C)N1CC=CC23O[C@@H]4C=CCCOC(=O)C4[C@H]2C(=O)N(CCCCCO)[C@@H]3C1=O (stereo not given in full)	-0.0873	1.48	-0.183	0.448	0.366	-0.0196	1.28	-0.85 (inactive)	-0.443	0.0156	0.937	0.37 (inactive)	0.501 (inactive)	-0.215 (inactive)	1.74	0.261 (inactive)	-0.13	0.304	0.0136	0.0912
[N-]=[N+]=NCc1ccccc1C[C@]1(C(=O)NCc2ccccc2)N=C(c2ccc(OCCCO)cc2)O[C@H]1c1ccccc1N=[N+]=[N-]	0.741	-0.0741	-0.0231	1.13	1.22	0.799	1.01	-1.34 (inactive)	1.16	0.295	1.26	0.228 (inactive)	1 (inactive)	6.01 (inactive)	3.17	0.368 (inactive)	0.284	0.179	0.755	0.464
O=C1[C@H]2[C@H]3[C@H](O)[C@H](O)CC(=NO[C@@H]4O[C@H](CO)[C@@H](O)[C@H](O)[C@H]4O)[C@H]3CC[C@H]2C(=O)N1Cc1ccccc1	-0.658	0.0571	-0.116	0.602	1.4	-0.328	0.0944	0.632 (inactive)	0.564	0.199	1.46	-0.509 (inactive)	-0.468 (inactive)	-0.987 (inactive)	0.903	-0.61 (inactive)	-0.0015	1.02	0.669	-0.0565
CC(C)[C@@H](OCc1ccccc1)[C@H](C)C=NO[C@H](C)c1cn([C@H](CO)Cc2ccccc2)nn1	-0.479	0.227	-0.228	0.616	0.397	-0.154	0.658	-0.757 (inactive)	0.344	-0.409	1.55	-2.33 (inactive)	-3.29 (inactive)	-1.26 (inactive)	0.825	-0.671 (inactive)	-0.153	0.453	0.712	-0.0828
NC(=O)NCC#Cc1ccc2c(c1)[C@]1(C(=O)N2)[C@H](c2ccc(O)cc2)N2[C@H](c3ccccc3)[C@H](c3ccccc3)OC(=O)[C@H]2[C@@H]1C(=O)N1CCCCCCC1	2.38	-0.206	0.242	0.122	0.617	0.467	0.839	-1.21 (inactive)	2.31	0.257	1.53	1 (inactive)	-0.447 (inactive)	1.24 (inactive)	1.55	0.951 (inactive)	1.24	1.55	1.01	0.511
CC(C)=NOCc1cccc(-c2cc(-c3ccccc3)no2)c1	-0.575	0.221	-0.0767	0.717	0.0486	0.205	0.345	0.603 (inactive)	0.376	0.0024	1.27	-0.366 (inactive)	-21 (active)	-0.442 (inactive)	1.18	0.533 (inactive)	-0.0375	0.7	0.881	0.161
CC(=O)C[C@H](O)[C@@H](NC(=O)OC(C)(C)C)C(C)C	-0.475	-0.627	-0.129	-0.328	-0.453	-0.759	-0.996	0.178 (inactive)	-0.126	-0.0668	-0.402	-0.498 (inactive)	-0.644 (inactive)	0.0836 (inactive)	-1.18	-0.972 (inactive)	-0.214	-0.198	-0.0052	-0.171
CC(=O)O[C@H]1C2=C(C(=O)[C@@H]3O[C@@H]31)[C@H]1C(C)O[C@@H]2[C@@]23C(=O)[C@@H]4O[C@@H]4[C@@H](O)C2=CO[C@H](C)[C@@H]13 (stereo not given in full)	-0.295	0.16	-0.0314	0.226	0.166	-0.274	0.377	-1.07 (inactive)	-0.0354	-0.0645	0.417	0.014 (inactive)	-0.361 (inactive)	0.465 (inactive)	-0.0273	0.16 (inactive)	-0.265	-0.0408	0.0275	-0.0671
